Data on eight compounds can be found in PubChem BioAssay (NCATS).

“And” between values parts separate entries of the source, which are not always exact repeats. Equal values may be shown once. Unmarked numbers belong to inactive results. Inconclusive results are not listed. The source made the active and inactive calls. Unless noted, the call rests on the fitted dose curve; in most records, active means well fitted curve in the direction sought with a large enough effect; inconclusive means small, poorly fitted or top-dose-only effect, or another doubt; inactive means no such curve, though single readings can be large; an effect the other way counts as inactive or inconclusive.

In test [1] the test system is CAOV3. The test can be described thus: Primary qHTS to identify gynecologic anti-cancer compounds using libraries of approved drugs and bioactive compounds (AID 1345084). Further: nearly all actives have a fitted effect of over 55% in size. Further: potency means the concentration at half of the fitted maximal effect. On activity change, negative = cytotoxicity: on the % scale 0 is the no-effect control and ±100 the full control effect. The settings on record: Gynecologic cancer cell panel viability, ATPlite luminescence, 48 h; series mostly up to 57.5 µM. In outline: (§1)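 Cytotoxicity screen measuring ATP content by luciferase luminescence. Each compound is applied at five concentrations for 48 h at 37 C with 5% CO2.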

The test system of test [2] is CASKI. The test is described as above. The settings on record: Gynecologic cancer cell panel viability, ATPlite luminescence, 48 h; series mostly up to 57.5 µM. A digest of the protocol:
as §1
(In general: In ATP-based viability assays light output follows the ATP content of the culture.)

The test system of test [3] is Es-2. Described as above. The settings on record: Gynecologic cancer cell panel viability, ATPlite luminescence, 48 h; series mostly up to 57.5 µM. A digest of the protocol: as §1
The subject of test [4] is HeLa. Described as above. The settings on record: Gynecologic cancer cell panel viability, ATPlite luminescence, 48 h; series mostly up to 57.5 µM. In outline: as §1
For test [5], the system named is Hek293T. Described as above. The settings on record: Gynecologic cancer cell panel viability, ATPlite luminescence, 48 h, control line for the selectivity index; series mostly up to 57.5 µM. In outline: as §1
Test [6] has as its system JEG-3. Described as above. As to conditions: Gynecologic cancer cell panel viability, ATPlite luminescence, 48 h; series mostly up to 57.5 µM. In outline: as §1
Test [7] relates to OV90. The test is described as above. The settings on record: Gynecologic cancer cell panel viability, ATPlite luminescence, 48 h; series mostly up to 57.5 µM. A digest of the protocol: as §1
Test [8] has as its system PA-1. The description is as above. As to conditions: Gynecologic cancer cell panel viability, ATPlite luminescence, 48 h; series mostly up to 57.5 µM. In outline: as §1
The subject of test [9] is SKOV3. Described as above. The settings on record: Gynecologic cancer cell panel viability, ATPlite luminescence, 48 h; series mostly up to 57.5 µM. A digest of the protocol: as §1
The subject of test [10] is Tov-21-G. Described as above. As to conditions: Gynecologic cancer cell panel viability, ATPlite luminescence, 48 h; series mostly up to 57.5 µM. In outline:
as §1

The test system of test [11] is Tov112D. The test is described as above. As to conditions: Gynecologic cancer cell panel viability, ATPlite luminescence, 48 h; series mostly up to 57.5 µM. In outline:
as §1

Test [12] deals with astro. The test can be described thus: Drug repurposing screens with cells derived from glioblastoma tumor samples (AID 1345199). Further: nearly all actives have a fitted effect of over 40% in size. Further: potency means the concentration at half of the fitted maximal effect. On activity, negative = cell killing: on the % scale 0 is the no-effect control and ±100 the full control effect. The settings on record: viability, ATP luminescence, 48 h; series mostly up to 45.9 µM. A digest of the protocol:
(§2)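 Primary testing used CD133+ neurospheres from four GBM patients, seven concentrations, 48 h exposure and ATP-based viability; confirmation added three slower-growing patient lines.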

Test [13] has as its target Nuclear receptor subfamily 1 group I member 2 (Rattus norvegicus) (UniProt Q9R1A7). The test can be described thus: qHTS assay for small molecule activators of the rat pregnane X receptor (rPXR) signaling pathway (AID 651751; call rule not given here; further: 0% is about no effect). As to conditions: rPXR reporter cells, luciferase (One-Glo), 24 h. For orientation: In qHTS, concentration-response curves come from the screen itself.

The nature of test [14]: qHTS assay for small molecule activators of the human pregnane X receptor (PXR) signaling pathway (AID 720659; call rule not given here; further: 0% is about no effect).
Test [15] can be described thus: Drug repurposing screens with cells derived from glioblastoma tumor samples (AID 1345199). Further: nearly all actives have a fitted effect of over 40% in size. Further: potency means the concentration at half of the fitted maximal effect. On activity, negative = cell killing: on the % scale 0 is the no-effect control and ±100 the full control effect. As to conditions: GBM patient neurospheres viability, ATP luminescence, 48 h. A digest of the protocol:
as §2

Where [16] appears, read: at 45.9 µM (top of the series), tumour line B.
Setting [17] is: at 45.9 µM (top of the series), tumour line D.
Setting [18] is: at 46.1 µM (top of the series), tumour line C.

Sequence of Nuclear receptor subfamily 1 group I member 2 (Rattus norvegicus) (Q9R1A7 whole entry, looked up): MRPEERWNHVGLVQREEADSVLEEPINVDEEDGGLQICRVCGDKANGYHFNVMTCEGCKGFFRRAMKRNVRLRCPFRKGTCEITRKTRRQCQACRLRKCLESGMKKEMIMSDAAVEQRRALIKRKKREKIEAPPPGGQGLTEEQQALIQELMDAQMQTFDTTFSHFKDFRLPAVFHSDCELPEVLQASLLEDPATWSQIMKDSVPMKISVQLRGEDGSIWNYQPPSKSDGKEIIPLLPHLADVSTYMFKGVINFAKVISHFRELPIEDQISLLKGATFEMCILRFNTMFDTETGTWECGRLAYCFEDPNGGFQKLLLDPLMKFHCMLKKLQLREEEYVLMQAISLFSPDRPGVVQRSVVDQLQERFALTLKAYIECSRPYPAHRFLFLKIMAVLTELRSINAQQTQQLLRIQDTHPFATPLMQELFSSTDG

On to `C[C@@H]1O[C@@H](O[C@H]2[C@H](O)[C@@H](C(=O)O)O[C@@H](O[C@H]3CC[C@@]4(C)C(CC[C@]5(C)C4CC=C4C6CC(C)(C)CC[C@]6(C(=O)O)CC[C@]45C)C3(C)C)[C@@H]2O[C@@H]2O[C@H](CO)[C@@H](O)[C@H](O)[C@H]2O)[C@H](O)[C@H](O)[C@H]1O` (stereo not given in full), for which the activity change, negative = cytotoxicity in test [1] was 1.71% [at 11.6 µM]; in [2], -2.17% [at 11.6 µM]; in [3], 0.67% [at 11.6 µM]; in test [4], 6.77% [at 11.6 µM]; in test [5], -9.05% [at 11.6 µM]; in [6] it was -1.5% [at 11.6 µM]. Also, the activity change, negative = cytotoxicity in test [7] was -2.55% [at 11.6 µM]; in [8] it was -11.5% [at 11.6 µM]; in test [9] it was -1.84% [at 11.6 µM]; in [10], 0.088% [at 11.6 µM]; in test [11], 0.16% [at 11.6 µM].
In the case of `CC1CCC(=O)CC(O)C(O)CC(=O)O1` (stereo not given), the Potency result in test [1], in test [2], in test [3], in test [4], in test [5] and in test [6] was “inactive” in each case. Moreover, the Potency entry in test [7], in test [8], in test [9], in test [10] and in test [11] was “inactive” in each case.
Take `COc1cc(C2Oc3c(OC)cc(CCCO[C@@H]4O[C@H](CO)[C@@H](O)[C@H](O)[C@H]4O)cc3C2CO)ccc1O` (stereo not given in full): the Potency result in test [1], in test [2], in test [3], in test [4], in [5] and in [6] was “inactive” each time. Also, the Potency result in test [7], in [8], in test [9], in [10] and in test [11] was “inactive” each time.
`COc1ccc(C[C@H](N)C(=O)N[C@H]2[C@@H](O)[C@H](n3cnc4c(N(C)C)ncnc43)O[C@@H]2CO)cc1`: the Potency in test [1] was 1120 nM (active); in test [2], 1580 nM (active); in test [3], 3160 nM (active); in test [4], 2000 nM (active); in test [5] it was 2820 nM (active); in [6], 3980 nM (active). Also, the Potency in test [7] is 3160 nM (active); in test [8], 708 nM (active); in test [9], 3550 nM (active); in test [10] it was 3980 nM (active); in test [11], 2000 nM (active); in [12], 3160 nM (active).
On to `CC(C)CC1(C(=O)OCc2ccc(O[C@@H]3O[C@H](CO)[C@@H](O)[C@H](O)[C@H]3O)cc2)CC(=O)OC(C(=O)O)CC(=O)OCC2OC(O1)C(OC(=O)/C=C/c1ccc(O)cc1)C(O)C2O` (stereo not given in full), for which the activity change, negative = cytotoxicity is 1.66% [at 11.6 µM] in test [1]; -1.89% [at 11.6 µM] in test [2]; 11.3% [at 11.6 µM] in [3]; 0% [at 11.6 µM] in test [4]; 5.47% [at 11.6 µM] in test [5]; 1.44% [at 11.6 µM] in test [6]. In addition, the activity change, negative = cytotoxicity in test [7] was -14.4% [at 11.6 µM]; in test [8], -8.97% [at 11.6 µM]; in test [9] it was -14.9% [at 11.6 µM]; in test [10], -1.82% [at 11.6 µM]; in test [11], 0.377% [at 11.6 µM].
Turning to `CC1=C2[C@@H]([C@H](C)CC[C@H]2/C=C(\C)C(=O)O)[C@H](O)C1`, the Potency result in test [1], in test [2], in test [3], in test [4], in test [5] and in [6] was “inactive” each time. Besides, the Potency entry in test [7], in [8], in test [9], in test [10] and in test [11] was “inactive” each time. The max response in [13] was -1.26%. The outcome in test [14] was inactive.
Take `CCC[C@@H]1C[C@@H](C(=O)N[C@@H]([C@H]2O[C@H](SC)[C@H](OP(=O)(O)O)[C@@H](O)[C@H]2O)[C@H](C)Cl)N(C)C1`: the Potency entry in [1], in [2], in test [3], in test [4], in test [5] and in [6] was “inactive” in each case. Further, the Potency result in test [7], in test [8], in test [9], in test [10], in test [11] and in [12] was “inactive” in each case. Moreover, the activity, negative = cell killing is -3.77% and -8.29% in [15] (setting [16]); -15.4% and -22.6% in [15] (setting [17]); -6.5% and -2.32% in [15] (setting [18]).
With `CCC(=O)NS(=O)(=O)c1ccc(-c2c(-c3ccccc3)noc2C)cc1`, the Potency result in [1], in [2], in test [3], in [4], in [5] and in [6] was “inactive” throughout. For the same compound, the Potency entry in test [7], in test [8], in [9], in test [10], in test [11] and in test [12] was “inactive” in each case. The activity, negative = cell killing is 0.0321% in [15] (setting [16]); 8.31% in [15] (setting [17]); -24% in test [15] (at 46 µM (top of the series), tumour line A); -3.29% in [15] (setting [18]).
